# According to PubChem BioAssay AID2216 (Broad Institute, 2009):
# In all, about 300,000 compounds went through this assay and about 3,300 (1.1%) were called active. About 6% were inconclusive and are not listed.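 The calls were made as follows: active = more than half of the replicate wells show a fall in the fluorescence ratio signal beyond about 16% (limit read from the data, passing the limit was not always enough); inconclusive = exactly half of the replicate wells pass the set limit; inactive = fewer than half of replicates pass the limit.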 The list comes from a sample in which actives are over-represented; it also holds similar structures and randomly drawn compounds.
# Tested on: Ran GTPase (GTP-bound) - importin-beta complex
# Test: inhibitors of RanGTP-importin-beta interaction, primary screen, biochemical, FRET, CFP-Ran, YFP-importin-beta, homogeneous (AID 2216);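 also: 0% = DMSO wells and 100% = Ran loaded with GDP instead of GTP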
# Conditions: cell-free CFP-Ran/YFP-importin-beta FRET ratio; stronger effect = higher value; concentration not given here
row,Compound,inhibition
1,COc1ccc(/C=N/Nc2cc(N3CCOCC3)nc(C)n2)c(OC)c1,-3.31% (inactive)
2,COc1ccc2cc(C(=O)C3CCCN(C(=O)c4sc(C)nc4C)C3)ccc2c1 (stereo not given),0.445% (inactive)
3,CC(C)Nc1nnc(SC(C)C(=O)N(C)C2CCCCC2)s1 (stereo not given),2.7% (inactive)
4,COc1ccc(CCNC(=O)Cn2c(=O)n(CC3CCCO3)c(=O)c3ccccc32)cc1OC (stereo not given),-2.65% (inactive)
5,COCc1ccc(C(=O)N2CCc3c([nH]c4ccccc34)C2c2ccccn2)s1 (stereo not given),0.202% (inactive)
6,CCOC(=O)c1cc2occc2n1CC(=O)N1CCN(C(=O)c2ccco2)CC1,-1.58% (inactive)
7,CCOC(=O)C1=C(O)/C(=C/c2cc(C)n(-c3ccccc3)c2C)N=C1C,3.69% (inactive)
8,COc1ccc(N2CCN(C(=O)COC(=O)c3cccc(S(=O)(=O)Nc4ccccc4OC)c3)CC2)cc1,-1.93% (inactive)
9,O=C(NCCCN1CCCC1=O)c1ccc(S(=O)(=O)Nc2ccccc2)cc1,-2.45% (inactive)
10,COc1cc(C2C(C#N)=C(N)Oc3n[nH]c(-c4ccccn4)c32)cc(OC)c1OC (stereo not given),-0.727% (inactive)
11,Cc1cccn2c(=O)c3cc(C#N)c(=NC(=O)c4cccnc4)n(CC4CCCO4)c3nc12 (stereo not given),154% (active)
12,CNC(=O)c1cc2c(ccc3ccccc32)oc1=N,35.7% (active)
13,O=C(CCl)NNc1nc(-c2ccccc2)c2cc(Cl)ccc2n1,-0.54% (inactive)
14,COc1ccc(C2C(C#N)=C(N)Oc3cc(N)ccc32)cc1OC (stereo not given),70.8% (active)
15,CN(C)CCCn1c(N)c(C#N)c2nc(C#N)c(C#N)nc21,27.1% (active)
16,Cn1c(=O)c(Sc2ccc(Cl)cc2)c(O)c2ccccc21,-0.611% (inactive)
17,OCCNCCOc1ccc(Cl)c(Cl)c1,-2.77% (inactive)
18,CC(C)(C)c1ccc(C(=O)NCCn2c(N)c(C#N)c3nc4ccccc4nc32)cc1,82.8% (active)
19,COc1ccc(C2CC(c3cccs3)=NN2c2nc(C)c(C(C)=O)s2)cc1OC (stereo not given),89.5% (active)
20,CCOc1ccc(-n2c(O)c(/C=N/c3ccnn3Cc3ccncc3)c3ccccc3c2=O)cc1,0.299% (inactive)
21,COc1ccc(-n2cnc3cc(NCc4ccco4)ccc32)cc1,23% (active)
22,CCCNC(=O)c1ccc(N2CCC3(CC2)CC(c2cccc(Br)c2)=NO3)c(NC(=O)c2ccco2)c1,-1.47% (inactive)
23,CC(C)N1CCc2c(sc(NC(=O)Cc3ccccc3)c2C#N)C1,156% (active)

row,Compound,inhibition
1,O=C(NCCC1CCCCN1S(=O)(=O)c1ccccc1)C(=O)NCC1CCCO1 (stereo not given),1.16% (inactive)
2,CCN(CCCNC(=O)c1ccc2c(c1)NC(=O)CN2C)c1cccc(C)c1,20.7% (active)
3,N#CC1=C(N)N(c2ccccc2)C2=C(C(=O)CCC2)C1c1ccccc1 (stereo not given),-1.9% (inactive)
4,Cc1ccc(/C=C(\C#N)C(=O)Nc2cccc3ncccc23)o1,24.4% (active)
5,CN(C)/C=C1\C=C(c2ccccc2)OC1=O,-3.27% (inactive)
6,NC(=O)CCN1CCN(S(=O)(=O)/C=C/c2ccccc2)CC1,3.03% (inactive)
7,CCOC(=O)c1cccc(NS(=O)(=O)c2c(C(=O)N3CCCCCC3)c(C)n(C)c2C)c1,-0.759% (inactive)
8,Cc1cccn2c(=O)c3cc(C(=O)NC4CCCCC4)sc3nc12,2% (inactive)
9,CS(=O)(=O)c1ccc(C(=O)OCC(=O)NNC(=O)COc2ccc(Cl)cc2)cc1,-2.55% (inactive)
10,Cc1ccc(-c2csc(NC(=O)C3=COCCO3)n2)cc1C,2.13% (inactive)
11,COCCNc1ncnc2c1nc1n2CCCC1,-7.47% (inactive)
12,Nc1c(C(=O)Nc2ccc3c(c2)OCCO3)nnn1Cc1ccccc1,-8.94% (inactive)
13,O=C(Nc1cc2ccccc2oc1=O)C1CCCCC1,4.19% (inactive)
14,Cc1cc(S(=O)(=O)c2cc3ccc(O)c(C)c3oc2=O)ccc1F,132% (active)
15,CCOC(=O)c1ccc(NC(=O)c2c(NCc3ccccc3)[nH]c(=O)[nH]c2=O)cc1,-5.92% (inactive)
16,CCOC(=O)C1(Cc2cccc(OC)c2)CCN(C(C)CC(C)(C)O)CC1 (stereo not given),2.47% (inactive)
17,COc1cccc(C(=O)OCc2cc(=O)oc3c(C)c(C)ccc23)c1OC,-2.35% (inactive)
18,COc1cc(/C=C(\C#N)c2nc3ccccc3[nH]2)ccc1O,-13.2% (inactive)
19,COc1ccc(CNC(=O)COC(=O)CCS(=O)(=O)c2ccc(C)cc2)cc1OC,2.29% (inactive)
20,Cc1c(CC(=O)NCCCCCC(=O)O)c(=O)oc2cc3occ(-c4ccccc4)c3cc12,3.1% (inactive)
21,CCOC(=O)C1CCN(Cc2c(C(=O)N3CCOCC3)nc3c(C)cccn23)CC1,-0.645% (inactive)
22,COc1ccc(OC)c(S(=O)(=O)N2CCCC(C(=O)N3CCC(C(N)=O)CC3)C2)c1 (stereo not given),6.32% (inactive)
23,COc1ccccc1N(C)S(=O)(=O)c1ccc(Cl)c(C(=O)Nc2ccncc2)c1,-1.81% (inactive)

row,Compound,inhibition
1,CNC(C)C#Cc1ccc2sc3cc(OC)c(OC)cc3c(=O)c2c1 (stereo not given),38.7% (active)
2,CCCCn1c(N)c(N(CC)C(=O)c2ccc(N(C)S(=O)(=O)c3ccc(C)cc3)cc2)c(=O)[nH]c1=O,-4.28% (inactive)
3,O=c1oc2cc(O)ccc2cc1-c1ccc(F)cc1,149% (active)
4,Cc1cc(C)c2nc(N3CCCC3)c(C#N)cc2c1,2.23% (inactive)
5,CN(C)c1ccc(/C=N/Nc2cc(N3CCOCC3)nc(N3CCOCC3)n2)cc1,25.8% (active)
6,CCCCCCCCCCCCN1[C@@H](CC(C)=O)c2cc(F)cc(F)c2S1(=O)=O,-0.304% (inactive)
7,O=C(Nc1ccccc1)c1ccc(NC(=O)c2cccs2)cc1,-0.113% (inactive)
8,Cc1cccn2c(=O)c3cc(C(=O)NCCN4CCOCC4)c(=N)n(Cc4cccnc4)c3nc12,167% (active)
9,CC(=O)N1CCc2c(sc(NC(=O)CCS(=O)(=O)c3ccccc3)c2C#N)C1,2.62% (inactive)
10,CCCCCCCNC(=O)C1(CC2CC(c3cccc(Br)c3)=NO2)CCN(C(=O)c2cc(OCC)c(OCC)c(OCC)c2)CC1 (stereo not given),-1.08% (inactive)
11,Cc1ccc(C)c(OCCC(=O)OCC(=O)c2ccc3c(c2)NC(=O)CO3)c1,0.406% (inactive)
12,Cc1ncc(CO)c(/C=N/NC(=O)c2cccc(S(=O)(=O)N3CCCC3)c2)c1O,38.4% (active)
13,COC(=O)c1ccc(SCc2ccccc2)nc1,1.08% (inactive)
14,COc1ccccc1N1N=C(c2cccs2)CC1c1ccccc1 (stereo not given),-0.43% (inactive)
15,COc1cc(-c2nnc(NC(=O)C3=COCCO3)o2)cc(OC)c1OC,-0.69% (inactive)
16,Cn1cccc1-c1nc2ccccc2n1C,3.82% (inactive)
17,c1ccc(C[C@H]2CNCCN2CCC23CC4CC(CC(C4)C2)C3)cc1,3.71% (inactive)
18,CCOC(=O)c1ccccc1NC(=O)c1c(N)n(C)c(=O)[nH]c1=O,-1.23% (inactive)
19,CCCCCOc1ccc(CSC2=NCCN2)cc1[N+](=O)[O-],-3.18% (inactive)
20,CCN1N=C(c2ccccc2)CCC1=O,2.2% (inactive)
21,CCc1noc(C)c1C(=O)N1CCCC(N2CCN(c3ccc(F)cc3)CC2)C1 (stereo not given),3.28% (inactive)
22,Cc1sc2ncnc(N3CCC(C(=O)Nc4nc5ccc(Cl)cc5s4)CC3)c2c1C,2.82% (inactive)
23,COc1ccc(CCn2c(=N)c(C(=O)NCc3ccco3)cc3c(=O)n4cccc(C)c4nc32)cc1,21.1% (active)

row,Compound,inhibition
1,COc1ccc(C)cc1NC(=O)CSc1nc(SC)ns1,2.19% (inactive)
2,CC(=O)c1cc(C#N)c(N2CC(C)OC(C)C2)nc1C (stereo not given),25.3% (active)
3,CCCCCCc1cc2cc(-c3nnc(-c4ccccc4)o3)c(=O)oc2cc1O,161% (active)
4,N#CCN(C(=O)COC(=O)C1CC2CCCC(C1)C2=O)c1ccccc1 (stereo not given),-5.07% (inactive)
5,CC(=O)c1c(-c2ccccc2)c2ccccc2[nH]c1=O,-2.98% (inactive)
6,COc1cc2c(cc1O)[C@H](Cc1ccc(Oc3cc(C[C@@H]4NCCc5cc(OC)c(O)cc54)ccc3O)cc1)NCC2,-9.25% (inactive)
7,COc1ccc(CN2[C@@H](CC(=O)O)c3cc(F)ccc3S2(=O)=O)cc1,3.99% (inactive)
8,CCOc1ccc(S(=O)(=O)NCCC(=O)N2CCCCCCC2)cc1,0.262% (inactive)
9,O=C(N/N=C/c1ccccn1)c1ccc(S(=O)(=O)N2CCCCCC2)cc1,3.77% (inactive)
10,O=C(Nc1nc2c(F)cc(F)cc2s1)C1COc2ccccc2O1 (stereo not given),-1.75% (inactive)
11,CCOC(=O)NC(=O)/C(C#N)=C\c1ccccc1,5.82% (inactive)
12,Cc1ccc(NC(=O)COc2coc(CN3CCc4ccccc4C3)cc2=O)cc1Cl,1.39% (inactive)
13,CCCCNC(=O)CCNC(=O)c1ccc(C(C)(C)C)cc1,3.77% (inactive)
14,Cc1ccc(C)c(-c2nnc(NC(=O)CS(=O)(=O)c3ccccc3)o2)c1,-0.829% (inactive)
15,Cc1ccc2nnn(Cc3cccc(C(C)(C)C)c3O)c2c1,9.31% (inactive)
16,CCOc1ccc(S(=O)(=O)NCCSc2ccccc2)cc1,-0.375% (inactive)
17,N#Cc1c(N)n(CCOC(=O)c2ccc(Cl)cc2)c2nc3ccccc3nc12,39.9% (active)
18,Cc1ccc(NC(=O)COc2ccc(/C=C3/NC(=O)NC3=O)cc2)cc1,-1.54% (inactive)
19,CN1CCN(c2ccc(NC(=O)c3ccc4c(c3)[nH]c(=O)n4Cc3ccc(F)cc3)cc2)CC1,0.81% (inactive)
20,CCOC(=O)N1CCN(C(=O)c2ccc(S(=O)(=O)Nc3cccc(C(F)(F)F)c3)cc2)CC1,-0.937% (inactive)
21,O=C(CN1C(=O)CC(c2ccccc2)S(=O)(=O)c2ccccc21)NC1CCCC1 (stereo not given),0.0598% (inactive)
